# Experimental data taken from PubChem BioAssay (NCI).
# Values joined by “and” are separate entries in the source; they are usually repeats but may differ in a detail not shown here. Identical values can stand only once. This is part of a sample that, as a whole, favours compounds with a hit. Of some 79,000 tested, about 15% had one in any assay. Unmarked numbers belong to inactive results. Active and inactive are the calls of the source. No stated cut-off is given here; in the data, active means growth inhibition above about 70%; inactive means the rest.
# Key:
# [1] = NCI Yeast Anticancer Drug Screen. Data for the rad50 strain (AID 155);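 further: 0% = growth of vehicle-only cultures of the same strain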; details: S. cerevisiae rad50 strain growth inhibition; at 50.0 µM; hits give high values
# In short: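 DNA repair mutant yeast, compound exposure, growth read-out; inhibition is taken relative to vehicle.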
# [2] = NCI Yeast Anticancer Drug Screen. Data for the mec2-1 strain (AID 157); details: S. cerevisiae mec2-1 strain, at 50.0 µM, hits give high values
# In short: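 Strain: mec2-1 (DNA repair/cell cycle alteration). Compound exposure, then growth measured; inhibition expressed relative to vehicle.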
# [3] = NCI Yeast Anticancer Drug Screen. Data for the sgs1 mgt1 strain (AID 161);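 further: 0% = growth of cultures given vehicle only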; details: S. cerevisiae sgs1 mgt1 strain, at 50.0 µM, hits give high values
# In short: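 Read-out: growth inhibition vs vehicle controls. Cells: mutant yeast strain deficient in DNA damage repair.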
# [4] = NCI Yeast Anticancer Drug Screen. Data for the cln2 rad14 strain (AID 165);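 further: 0% = growth equal to vehicle treated cultures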; details: S. cerevisiae cln2 rad14 strain, at 50.0 µM, hits give high values
# In short: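 Compounds are applied to the cln2 rad14 yeast strain, and growth is then compared with that of vehicle-treated cultures to give inhibition.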
# [5] = NCI Yeast Anticancer Drug Screen. Data for the bub3 strain (AID 167); details: S. cerevisiae bub3 mutant strain, at 50.0 µM, hits give high values
# In short: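 In this screen, a yeast mutant lacking normal mitotic checkpoint function is challenged with compound. Relative growth versus vehicle gives the inhibition value.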
# [6] = NCI Yeast Anticancer Drug Screen. Data for the mlh1 rad18 strain (AID 175); details: S. cerevisiae mlh1 rad18 strain growth inhibition; at 50.0 µM; hits give high values
# In short: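 Read-out is yeast growth inhibition, calculated against vehicle-only controls. The compound was applied to a strain engineered with DNA damage repair alterations.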
Compound,growth inhibition [1],growth inhibition [2],growth inhibition [3],growth inhibition [4],growth inhibition [5],growth inhibition [6]
Br[CH](Br)[Hg][c]1ccccc1,99.2% (active),99.5% (active),94.3% (active),99.2% (active),99.2% (active),99.2% (active)
COc1cc(-c2[nH]ccc2Cl)oc1C1=C2N=C3C=C2C(C(C)C)C1CCCCCCCC3 (centres undefined),85.3% (active),83.6% (active),89% (active),89.1% (active),88.3% (active),89.6% (active)
O=C([O-])C[SH2+].[Co+3].[NH-]CC[NH-].[NH-]CC[NH-].[O-][Cl+3]([O-])([O-])O,7.4%,20.1%,14.3%,-16.6%,17.4%,20.4%
Cc1ccc2ccccc2c1,3.9%,-14.5%,-6.05%,-3.05%,2.4%,-7.35%
CC1(CCN)COC(c2ccccc2)(c2ccccc2)OC1 (tested in a mixture with another compound),20.1%,4.15%,-0.7%,31.4%,10.2%,43.2%
OC[P+](CO)(CO)CO,-2.8%,1.05%,-8.15%,-24.9%,14.7%,-5.9%
O=c1c2cc(Br)ccc2[nH]c(=S)n1-c1ccc(Br)cc1,9.95%,-7.2%,15.2%,18%,35.5%,12.2%
CN1CCC23c4c5cc(-c6cc7c8c(c6O)OC6C(O)C=CC9C(C7)N(C)CCC896)c(O)c4OC2C(O)C=CC3C1C5 (centres undefined),-5.2% and 0.8%,-10.7% and -11.2%,1.9% and 2.85%,-13.2% and 4.85%,-4.45% and 7.4%,-4.8% and 1.75%
CN(C)c1ccc(-c2ccc(N(C)C)cc2)cc1,-10.6%,7.3%,5.45%,17.6%,3.2%,-2.6%
CC(C)(C)C1=CC(=C(P(=O)(O)O)P(=O)(O)O)C=C(C(C)(C)C)C1=O,-32.6%,-12.7%,-49.5%,-21.9%,-47.8%,-34.5%
O=C1CN=CN1,-8.85%,8.85%,-0.45%,-12.6%,-7.5%,-5.3%
O=C(O)C(=O)Cc1ccc2c(c1)OCO2,-3.8%,-19.3%,-28.6%,-32.9%,-20.2%,0.5%
Cc1ccc(CI)cc1,-2.15%,-6.7%,-22.9%,18.9%,20.1%,19.5%
CCC[N+](CCC)(CCC)CCC.N#CC(C#N)=C([SH2+])[SH2+].N#CC(C#N)=C([SH2+])[SH2+].N#CC(C#N)=C([SH2+])[SH2+].[Cr+3],-3.1%,10.2%,11.8%,-35%,9.1%,7.5%
Cc1ccc(OP(=O)(Oc2ccc(C)c(C)c2)Oc2ccc(C)c(C)c2)cc1C,-3.7%,-8.55%,-9.15%,-8.95%,5.2%,-17%
NNC(=O)c1cc([N+](=O)[O-])c(O)c([N+](=O)[O-])c1,-9.85%,-14.8%,8.35%,7.4%,11.8%,-5.55%
O=C(O)C1CCCC(C(=O)O)[N-]1.O=C(O)C1CCCC(C(=O)O)[N-]1.[Cr+2] (centres undefined),31%,-3.5%,15.8%,-14.5%,-2%,14.3%
CC(=O)O.CC(=O)O.CC(=O)O.CC(=O)O.[Cu].[Cu],36.9%,20.2%,56.5%,-53.6%,26.9%,40.8%
O=N[O-].O=N[O-].[Co].[NH2-].[NH2-].[NH2-].[NH2-],0.1%,-11.5%,-3.5%,-14.3%,2.15%,26.9%
CCC1(CC(C)O)C(=O)NC(=O)NC1=O (centres undefined),6.9%,-2.45%,-20%,-37.7%,-0.65%,-23.1%

Compound,growth inhibition [1],growth inhibition [2],growth inhibition [3],growth inhibition [4],growth inhibition [5],growth inhibition [6]
C/C(=N\N1CN(C(C)C(=O)O)P(N(CCO)CCO)N=C1N)c1cccs1 (centres undefined),-5.45%,-11.2%,5.85%,-18.6%,7.95%,-8.4%
C=CCOC(N)=O,6.85%,8.3%,-0.3%,20.9%,22.5%,1.65%
CCCCCCCNC(=O)CBr,44%,26.2%,33.4%,4.75%,41.2%,46.5%
O=C(O)CN(CCN(CC(=O)O)CC(=O)O)CC(=O)O.[Ni+2],-29.2%,-23%,-11.5%,-15%,0.4%,-19.9%
c1ccc(CC[n+]2cccc3ccccc32)cc1,-3.8%,11.2%,3.95%,-26.3%,-8.1%,-6.85%
CCC(C)C1(CCc2ccccc2)C(=O)NC(=O)NC1=O (centres undefined),-2.8%,-14.7%,3.55%,-31.3%,10.4%,-0.65%
CC1(C(N)Cc2c[nH]c3ccccc23)OCCO1 (centres undefined),-7.7%,-0.1%,-28.6%,-6.55%,-0.25%,4.1%
Nc1ccc(C(=O)O)c(C(=O)O)c1,-10.5%,-6.8%,1.35%,-32%,-13.9%,-7.05%
[Mn+3].[O-][Cl+3]([O-])([O-])O.[O-]c1ccccc1C=NCCN1CC1.[O-]c1ccccc1C=NCCN1CC1,95.5% (active),98.7% (active),93.5% (active),87.1% (active),98.8% (active),84.2% (active)
CN(C)P(=O)(N(C)C)N1CCCCCC1,-8.2%,-21.6%,0%,-18.4%,3.4%,-10.6%
c1ccc(-c2sc3cccc[n+]3c2-c2ccccc2)cc1,-5.3%,0.6%,-14.5%,-10.4%,13.4%,-3.35%
CC(C)CC(=O)[O-].CC(C)CC(=O)[O-].N.N.N.N.[Co+3].[O-][Cl+3]([O-])([O-])[O-],-0.8% and -12.4%,9.7% and 11.6%,-28.9% and -24.1%,10.3% and 1.35%,15.8% and -0.6%,-14.5% and 2.55%
Nc1cc(N)nc(N)n1,18.1%,-2.9%,1.35%,-4.6%,-18.9%,6.2%
COc1ccc(C[C@@H]2NC[C@@H](O)[C@@H]2OC(C)=O)cc1,91.3% (active),93.2% (active),93.2% (active),91.8% (active),92.2% (active),91.3% (active)
COc1ccc2c3c1OC1C(Oc4nnnn4-c4ccccc4)C=CC4C(C2)N(C)CCC341 (centres undefined),39.2%,5.55%,13.5%,21.6%,-5.75%,12.5%
COc1ccc(CC2OC3(CCCCC3)CC3CCCCN32)cc1 (centres undefined),23.2%,13.9%,11.5%,7.65%,-5.6%,6%
NC(CCOCCP(=O)(O)O)C(=O)O (centres undefined),-51.3%,-36.4%,-44%,-8%,-15.3%,-40.1%
O=C1C[C@@H]2OCC=C3C[N+]4([O-])CC[C@]56c7ccccc7N1[C@H]5[C@H]2[C@H]3C[C@@H]64 (some centres undefined),-4.85% and -6.5%,-7.75% and -6.3%,2.05%,0.9%,25.4%,-3.15% and -3.7%
O=c1c2ccccc2oc2ccccc12 (tested in a mixture with another compound),18.9%,17.7%,11.7%,10.2%,23.2%,17.1%
